# Measured values taken from PubChem BioAssay (NCI).
# About 83,000 compounds went through this panel and 20% of them were active in at least one assay; those are over-represented in the sample as a whole.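 How to read the values: 0–100, growth inhibition (40 = 60% inhibited); 0, no net growth; -100 to 0, cell death (-40 = 40% of starting cells died; -100 = all dead).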 Active and inactive are the calls of the source. How the source made its calls: active means growth percent below 10; inactive means the rest.
# Test system: T-47D breast
# Test: NCI-60 one-dose screen, 48 h (100 = growth as untreated, 0 = no growth, -100 = all killed)
# Details: 10 µM unless noted
row,SMILES,growth
1,COC(=O)c1c2c(c(C)[n+]([O-])c1C)C(=O)C(NCc1ccc(Cl)cc1)=CC2=O,37.5% (inactive)
2,C=C1C(=O)O[C@H]2[C@H]1CC/C(COC(=O)CCSCCC(=O)OC/C1=C/CC[C@@]3(C)O[C@H]3[C@H]3OC(=O)C(=C)[C@@H]3CC1)=C\CC[C@@]1(C)O[C@@H]21,19.1% (inactive)
3,Cc1c(-n2nnc(-c3nc4ccccc4s3)c2N)c(=O)n(-c2ccccc2)n1C,94.6% (inactive)
4,O=C(c1cc2ccccc2o1)c1nn(-c2ccccc2)/c(=N/N=Cc2cn(-c3ccccc3)nc2-c2cc3ccccc3oc2=O)s1,92.9% (inactive)
5,C=CCn1c(SCC(=O)NCc2cc(C)c(O)c(C)c2)nc2ccc(Cl)cc2c1=O,103% (inactive)
6,CNC(=O)c1c(NC(=O)c2ccc(C(F)(F)F)cc2)sc2c1CCC(=O)C2,-15.2% (active)
7,O=C(Nc1ccc(-c2nc(N3CCOCC3)c3cccn3n2)cc1)Nc1cccnc1,-24.8% (active)
8,COc1ccc(/C(C)=C(/c2ccc(OCCCN(C)C)cc2)c2ccc(OC(=O)Cc3ccccc3)cc2)cc1,38.2% (inactive)
9,O=C(NCc1ccccc1)Nc1ccccc1CNc1nc(Nc2ccc(OCCN3CCCC3)cc2)ncc1Cl,104% (inactive)
10,CN1C(=O)/C(=C/c2ccc(C(=O)Nc3ncc(Cc4ccc(Cl)cc4)s3)cc2)SC1=S,37.8% (inactive)
11,CCN1C(=O)N(CC)C2C1NN=c1s/c(=C\c3cccc([N+](=O)[O-])c3)c(=O)n12 (centres undefined),59.3% (inactive)
12,CCN(CC)CCOc1ccc(C(=C(C)c2ccc(Cl)cc2)c2ccc(OCCN(CC)CC)cc2)cc1,-66.4% (active)
13,C/C(=N\NC(=O)c1ccccc1O)c1cccc(/C(C)=N/NC(=O)c2ccccc2O)n1,41.8% (inactive)
14,O=[N+]([O-])c1ccc(-c2nc(N3CCOCC3)c3c4c(sc3n2)CCCC4)cc1,83.5% (inactive)
15,O=C(Nn1c2c(sc1=Nc1ccccc1)C(=O)c1ccccc1C2=O)c1cc2ccc1CCc1ccc(cc1)CC2,71.1% (inactive)
16,N=C(N)c1ccc(-c2ccc(-c3cc(Cl)cc(Cl)c3)o2)o1,-58.3% (active)
17,O=C(NNc1nccc(Nc2ccc(S(=O)(=O)Nc3ccncc3)cc2)n1)c1ccccc1,92.6% (inactive)

row,SMILES,growth
1,O=C1/C(=C/c2cccs2)SC(=S)N1CCCN1CCOCC1,67.4% (inactive)
2,CCN(CC)C(=S)SC(SC(=S)N(CC)CC)C(=O)c1nnn(-c2ccc([N+](=O)[O-])cc2)c1C,76.4% (inactive)
3,C=C(C)[C@@H]1CC[C@]2(C(=O)O)CC[C@]3(C)[C@H](CC[C@@H]4[C@@]5(C)C[C@@H](Cc6cn(CCO[C@@H]7O[C@H](COC(C)=O)[C@H](OC(C)=O)[C@H](OC(C)=O)[C@H]7OC(C)=O)nn6)[C@H](O)C(C)(C)[C@@H]5CC[C@]43C)[C@@H]12,51.6% (inactive)
4,O=C(Cn1cc(CN2CCCCCC2)nn1)Nc1ccc2c(ccn2Cc2ccccc2)c1,69.8% (inactive)
5,COc1ccc(C(c2cc(OC)c(OC)c(OC)c2)N2CCN(c3ccccc3)CC2)cc1 (centres undefined),81.8% (inactive)
6,CCN(CC)CCNC(=O)c1cn2ncnc(Oc3ccc(NC(=O)Nc4ccc(Cl)c(C(F)(F)F)c4)c(F)c3)c2c1C,64.5% (inactive)
7,Cc1ccc(-n2c(=S)[nH]c3sc4c(c3c2=O)CCC(=O)C4)cc1,42.4% (inactive)
8,C/C(Nc1ccc(Cl)c(Cl)c1)=C1\CCOC1=O,86.6% (inactive)
9,COc1cc(-c2cc(-c3cccs3)c(C#N)c(N3CCOCC3)n2)cc(OC)c1OC,89% (inactive)
10,CCN1CC(=O)N(/N=C2\C(=O)Nc3ccccc32)C1=S,73.6% (inactive)
11,C=CCn1cc(-c2nc3ccccc3s2)c2cc(-c3ccc4c5c(cccc35)C(=O)N(N)C4=O)ccc21,78.2% (inactive)
12,N=C(N)c1ccc(-c2ccc(-c3ccc(Cl)cc3)s2)nc1,56.4% (inactive)
13,Cc1cc2c(O)c(-c3cccc(Cl)c3)c3sc(=O)oc3c2cc1C,14.8% (inactive)
14,N#Cc1cccc(NC(=O)c2oc3ccccc3c2-c2cnn(-c3ccccc3)c2)c1,49.6% [50 µM] (inactive)
15,Cc1cc2c(O)c(-c3cc(Cl)ccc3Cl)c3sc(=O)oc3c2cc1C,32.4% (inactive)
16,Cc1ccccc1NC(=O)c1sc2nc(C)c(C(=O)/C=C/c3ccccc3)cc2c1N,32% (inactive)
17,COc1cc(NC(C)CCCNC(C)C)c2ncccc2c1OC (centres undefined),31.6% (inactive)
